Compound activity (PubChem BioAssay)
Hits are enriched below; roughly 17% of the tested compounds scored in any of these assays.
ATXN viability – Viability Counterscreen for Primary qHTS for Inhibitors of ATXN expression; 0.49% of 400,000 active; S2 cells (HEK-293 line with an ATXN2-luciferase reporter) viability, CellTiter-Fluor protease fluorescence, 24 h; Potency, µM (highest dose often 56.7 µM), hits mostly cytotoxic; AID 651635, 2014; note: nearly all actives have a fitted effect of over 40% in size
TGFb SMAD3 inh – qHTS for Inhibitors of TGF-b. HepG2 CAGA-GFP TGF-b/SMAD3 reporter, GFP fluorescence, 18 h; TGF-beta stimulated, 500 pg/mL final. AID 588855, 2011. 1.2% of 410,000 active. Potency, µM (top dose mostly 46.1 µM), for the others: at the highest dose activity, negative = inhibition, hits mostly inhibitors; note: % is set by controls: 0 for no effect and ±100 for the full control effect; nearly all actives have a fitted effect of over 65% in size
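First, reporter cells (HEPG2 CAGA-GFP) rested 2 h at 37 degrees C. Next, compounds were pinned in and TGF-beta added to 500 pg/mL final. After 18 h, GFP was imaged per cell and summed per well.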
ATXN2 expr inh – Primary qHTS for Inhibitors of ATXN expression; HEK-293 ATXN2-luciferase reporter, luminescence, 24 h; Potency, µM (titrated, usually from 57 µM), for the others: at the highest dose activity change, negative = inhibition, usual class: inhibitors; 0.72% of 360,000 active; note: % is set by controls: 0 for no effect and ±100 for the full control effect; nearly all actives have a fitted effect of over 55% in size
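ATXN2-luciferase reporter cells (luciferase flanked by upstream and downstream ATXN2 gene portions) were treated 24 h at 37 °C with compounds at up to 57 uM. SteadyGlo luminescence gave expression; GF-AFC fluorescence gave viability.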
TDP1 cell CPT – qHTS for Inhibitors of human tyrosyl-DNA phosphodiesterase 1 (TDP1): qHTS in cells in presence of CPT | Potency, µM (series often up to 46.2 µM), for the others: at the top dose activity change, negative = growth inhibition, hits mostly inhibitors | chicken DT40 Tdp1-/-;hTDP1 cells + 20 nM CPT, ATP luminescence, 48 h | 12% of 420,000 active; note: % is set by controls: 0 for no effect and ±100 for the full control effect; nearly all actives have a fitted effect of over 55% in size
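Cell growth measured by CellTiter-Glo luminescence after a minimum 48 h, 37 C compound exposure with 20 nM CPT in Tdp1-knockout DT40 cells stably expressing hTDP1, seeded 400/well; qHTS titration format.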
HepG2 viability – qHTS for Inhibitors of TGF-b: Cytotox Counterscreen; Potency, µM (titrated, usually from 46.1 µM), without a hit: at the top dose activity change, negative = cytotoxicity, actives largely listed as cytotoxic; HepG2 CAGA-GFP viability, ATP luminescence, 18 h; AID 588856, 2011; 0.76% of 410,000 active
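HepG2 CAGA-GFP cells (1000/well, DMEM with 1% FBS) received compound, then TGF-beta at 500 pg/mL final, and were incubated 18 hours at 37 degrees C. Viability was read by CellTiter-Glo luminescence. Media-only wells were set as complete cell-killing and DMSO as no toxicity.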
TDP1 cell noCPT – qHTS for Inhibitors of human tyrosyl-DNA phosphodiesterase 1 (TDP1): qHTS in cells in absence of CPT. DT40 Tdp1-/- hTDP1 cells, no CPT, ATP luminescence, 48 h. 15% of 420,000 active. Potency, µM (top dose mostly 46.2 µM), for inactives: at the highest dose activity change, negative = growth inhibition, actives largely listed as inhibitors; note: % is set by controls: 0 for no effect and ±100 for the full control effect; nearly all actives have a fitted effect of over 55% in size
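Compound effects on proliferation are scored in DT40 Tdp1-/-;hTDP1 cells in the absence of CPT. ATP levels (CellTiter-Glo luminescence) are recorded after a ≥48 hr, 37 °C incubation.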
Active calls of the source: *; i = inactive; ? = inconclusive; . = no result shown; [ ] = another dose, or the depositor's remark. Calls come from the whole dose curve; as a rule, active = well fitted curve in the direction sought with a large enough effect; inconclusive = small, poorly fitted or top-dose-only effect, or another doubt; inactive = no such curve, though single readings can be large; an effect the other way counts as inactive or inconclusive. Potency is the fitted concentration of half-maximal effect.

SMILES | ATXN viability | TGFb SMAD3 inh | ATXN2 expr inh | TDP1 cell CPT | HepG2 viability | TDP1 cell noCPT
COc1c(O)cc2oc3cc(O)c(CC=C(C)C)c(O)c3c(=O)c2c1CC=C(C)C | . | . | . | 18.8µM* | . | 11.9µM*
C=CCN(c1ccccc1)S(=O)(=O)c1cccc(C(=O)Nc2nc3ccccc3[nH]2)c1 | i | ? | -24.9% | 20.6µM* | -30.4% | 13µM*
CCCCCc1ccc(CC(=O)N2CCOCC2)cc1 | i | -21.9% | -7.7% | ? | -29.8% | -1.2%
COc1ccc(-c2cc(C)no2)cc1S(=O)(=O)N1CCOc2ccccc21 | i | 4.5% | . | ? | -20.0% | 18.4µM*
Cc1c(C(=O)N2CCOCC2)sc2ncnc(N3CCc4ccccc4C3)c12 | i | ? | -3.1% | 11.6µM* | -20.8% | 11.6µM*
Cc1ccc(CNC(=O)C2CCCN(c3nnc(-n4c(C)ccc4C)s3)C2)cc1 (stereo unspecified) | . | . | . | ? | -11.2% | 18.4µM*
CCn1cc(S(=O)(=O)c2ccc(C)cc2)c(=O)c2cc(F)c(N3CCCCCC3)cc21 | . | 2.0% | . | 16.4µM* | 6.9% | 18.4µM*
Cc1nc(N2CCOCC2)c2cc(-c3ccccc3)sc2n1 | i | 29.8% | 0.4% | ? | -59.4% | 18.4µM*
Cc1ccc(C2CCN(C(=O)c3cnn(-c4ccc(C)c(C)c4)c3C3CCN(C(=O)OC(C)(C)C)CC3)C2)cc1 (stereo unspecified) | . | -22.6% | . | 10.3µM* | 2.6% | 13µM*
Cn1c(=O)c2cc(NC(=O)NCCc3ccccc3)ccc2n1Cc1ccc(F)cc1 | i | -24.8% | -5.9% | ? | -21.3% | ?
CCO[C@@H]1OC(C(=O)N2CCN(Cc3ccccc3)CC2)=C[C@H](c2coc3ccccc3c2=O)[C@H]1CCCO | i | ? | -17.3% | 8.2µM* | -21.7% | 7.31µM*
COc1cccc(/C=N\NC(=O)C2C(=O)NCC2c2ccccc2)c1O (stereo unspecified) | i | 5.9% | -29.3% | ? | 0.8% | 23.1µM*
COc1cccc([C@@H](C)NCCCc2ccccc2Cl)c1 | . | . | 4.4% | . | . | .
CC[n+]1c(/C=C/N(C)c2ccccc2)n(-c2ccccc2)c2ccc(-c3nc4ccccc4s3)cc21 | 13.4µM* | 5.62µM* | 4.74µM* | 0.82µM* | -98.8% | 0.731µM*
Cc1c(N/N=C(\C#N)C(=O)c2ccccc2)c(=O)n(-c2ccccc2)n1C | ? | 1.2% | 14.1µM* | 2.91µM* | 0.5% | 3.26µM*
CCCC[C@@H]1CCCO[C@@](C(=O)NCC2CC2)(C(F)(F)F)C1 | . | ? | . | . | -14.8% | .
NC(=O)CC(NC(=O)c1ccccc1)c1ccc(NCc2ccccc2)c([N+](=O)[O-])c1 (stereo unspecified) | i | -22.6% | 11.1% | 20.6µM* | -6.6% | 23.1µM*
O=C(COc1ccccc1)NCCc1csc(-c2ccc(Cl)cc2)n1 | i | 11.2µM* | -17.6% | ? | -73.2% | ?
Cn1nc(-c2ccccc2)c2ncc(C(F)(F)F)cc21 | i | 0.5% | -15.5% | 6.7% | -13.5% | -2.9%
COc1cc(NC(=O)c2ccc(C)cc2)ccc1NC(=O)c1cc2ccccc2o1 | i | ? | ? | 0.9% | -10.4% | -26.3%
CCOc1ccc(NS(=O)(=O)c2cc(NC(=O)c3ccc(C)cc3)ccc2Cl)cc1 | ? | ? | -23.9% | 3.66µM* | -6.7% | 2.59µM*
CN(C)c1ccc(NC(=O)C2C3C=CC(C3)C2C(=O)O)cc1 (stereo unspecified) | i | ? | 30.3% | -17.6% | -78.3% | -15.6%
Cc1nn(-c2ccccc2)c2c1C(c1ccccc1)C(C#N)=C(N)O2 (stereo unspecified) | i | 19.6% | -1.3% | ? | 3.2% | ?
COCCn1c(C)cc(C(=O)CSc2nc(C)cc(C)c2C#N)c1C | i | -37.3% | -11.2% | 20.6µM* | -17.2% | 18.4µM*
COc1ccccc1NC(=O)c1ccc(CN2C(=O)C(C)=C(c3ccc(C)c(C)c3)S2(=O)=O)cc1 | i | 2.7% | 8.0% | ? | -17.7% | ?
SMILES | ATXN viability | TGFb SMAD3 inh | ATXN2 expr inh | TDP1 cell CPT | HepG2 viability | TDP1 cell noCPT
CCOC(=O)N1CCN(Cc2nc(N)nc(Nc3ccc(Oc4ccccc4)cc3)n2)CC1 | ? | ? | -31.2% | ? | -5.3% | 16.4µM*
CCc1cccc(NS(=O)(=O)c2ccc(-n3cccn3)cc2)c1 | i | ? | ? | 16.4µM* | -7.3% | 20.6µM*
O=C(CCNC(=O)c1ccc([N+](=O)[O-])cc1)Nc1cccc(S(=O)(=O)N2CCCCC2)c1 | i | -11.5% | -38.3% | ? | -15.1% | ?
Cc1cccc(C(=O)N2CCc3cc(CNC(=O)c4ccc(Br)o4)ccc32)c1 | . | ? | . | 18.4µM* | -18.7% | ?
Cc1noc(C)c1C(=O)OCC(=O)Nc1ccccc1Oc1ccccc1 | i | -11.2% | -6.8% | ? | 1.9% | -18.1%
C=CCc1cccc(/C=N/NC(=O)CNc2cccc3ccccc23)c1O | ? | ? | ? | 4.61µM* | -100.3% | 5.8µM*
COc1cc(NC(=O)c2cccs2)c(OC)cc1NC(=O)Nc1ccc(F)cc1 | i | -22.2% | -23.4% | ? | 1.4% | 23.1µM*
Cc1cc(C)c(S(=O)(=O)Nc2cc(-c3cn4ccccc4n3)ccc2C)cc1C | ? | -22.4% | ? | 20.6µM* | -34.0% | 20.6µM*
CCOC(=O)c1c(Nc2ccccc2)sc(/C=C2\C=Nc3ccccc32)c1O | ? | -1.1% | -32.1% | 20.6µM* | -19.7% | ?
CCOC(=O)c1c(NC(=O)Nc2ccc(Cl)cc2)sc(C)c1C | ? | -7.3% | ? | ? | 5.3% | 13µM*
O=C(C1CCCCC1)N1C[C@@H](n2cc(-c3ccc(F)cc3)nn2)[C@H](O)C[C@@H]1c1ccccc1 | ? | -8.9% | -11.9% | ? | -4.4% | ?
O=C(CN1C(=O)NC2(CCCCCC2)C1=O)N1CCC(Cc2ccccc2)CC1 | i | 2.6% | -15.1% | ? | -41.3% | 16.4µM*
Cc1ccc(C(OCCN(C)C)c2cccc(C(F)(F)F)c2)cc1 (stereo unspecified) | i | ? | -10.7% | 23.1µM* | -45.6% | 23.1µM*
